From PubChem BioAssay
HepG2 tox: HepG2 cytotoxicity, counter-screen for TGF-b inhibitors; HepG2 CAGA-GFP viability, ATP luminescence, 18 h; Potency, µM (top dose mostly 46.1 µM), inactives show at the highest dose activity change, negative = cytotoxicity, usual class: cytotoxic; 0.76% of 410,000 active
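HepG2 CAGA-GFP cells (1000/well, DMEM with 1% FBS) received compound, then TGF-beta at 500 pg/mL final, and were incubated 18 hours at 37 degrees C. Viability was read by CellTiter-Glo luminescence. Media-only wells were set as complete cell-killing and DMSO as no toxicity.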
DT40 TDP1 no CPT: qHTS for Inhibitors of human tyrosyl-DNA phosphodiesterase 1 (TDP1): qHTS in cells in absence of CPT. DT40 Tdp1-/- hTDP1 cells, no CPT, ATP luminescence, 48 h. Potency, µM (highest dose often 46.2 µM), for the others: at the top dose activity change, negative = growth inhibition, usual class: inhibitors. 15% of 420,000 active. AID 686978, 2013; note: % is set by controls: 0 for no effect and ±100 for the full control effect; nearly all actives have a fitted effect of over 55% in size
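Growth of hTDP1-complemented DT40 Tdp1-knockout cells is measured by ATP luminescence after at least 48 hr compound exposure at 37 °C, with DMSO substituting for the 20 nM CPT used in the parallel screen.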
TDP1 cell CPT: DT40-hTDP1 cell growth loss with CPT | 12% of 420,000 active | AID 686979 | chicken DT40 Tdp1-/-;hTDP1 cells + 20 nM CPT, ATP luminescence, 48 h | Potency, µM (doses to about 46.2 µM), inactives show top-dose activity change, negative = growth inhibition, hits mostly inhibitors; note: % is set by controls: 0 for no effect and ±100 for the full control effect; nearly all actives have a fitted effect of over 55% in size
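Chicken DT40 Tdp1-/- cells stably complemented with human TDP1 were seeded at 400 cells/well in medium containing 20 nM camptothecin, exposed to pin-transferred compounds, and grown at 37 °C for at least 48 hr. Viability was read as ATP luminescence.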
HT1080-NT tox: kills 2HG-producing HT-1080-NT fibrosarcoma cells. HT-1080-NT fibrosarcoma viability, CellTiter-Glo ATP luminescence, 48 h. Potency, µM (top dose mostly 46.1 µM), without a hit: at the highest dose activity, negative = less viability, most hits filed as cytotoxic. 1.6% of 360,000 active;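 note: NT is the 2HG producing partner of a matched IDH1 knockdown line; 0% = DMSO-treated cells and -100% = media-only wells without cells; nearly all actives have a fitted effect of over 55% in size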
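Read-out is CellTiter-Glo luminescence after 10 minutes at room temperature, following 48 hours' compound treatment of HT-1080-NT cells (750 cells/well, RPMI, 5% FBS, 37 degrees C).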
TGFb SMAD3 inh: inhibitors of TGF-b signaling; HepG2 CAGA-GFP TGF-b/SMAD3 reporter, GFP fluorescence, 18 h; TGF-beta stimulated, 500 pg/mL final; Potency, µM (series often up to 46.1 µM), without a hit: at the highest dose activity, negative = inhibition, actives largely listed as inhibitors; 1.2% of 410,000 active; AID 588855; note: % is set by controls: 0 for no effect and ±100 for the full control effect; nearly all actives have a fitted effect of over 65% in size
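TGF-beta reporter screen: HEPG2 CAGA-GFP, 1% FBS, 500 pg/mL TGF-beta final, 18 h; per-cell GFP summed per well; curves fitted and categorized by class.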
HT1080 IDH1KD tx: HT-1080 IDH1 knockdown cell toxicity (counter line); HT-1080 IDH1 knockdown viability, ATP luminescence, 48 h; Potency, µM (titrated, usually from 46.1 µM), for the others: top-dose activity, negative = toxicity, most hits filed as cytotoxic; 2% of 360,000 active;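 note: 0% = DMSO wells and -100% = cell-free medium wells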
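% activity derives from luminescence (CellTiter-Glo), normalised to DMSO and no-cell wells. HT-1080-IDH1KD cells, 750/well, had 48 h compound exposure at 37 °C.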
Numbers without * were called inactive; u = inconclusive; x = no result shown; [ ] = remark or other dose. Rows were chosen to be rich in hits. Some 17% of all compounds tested hit in one or more screens of this group. Calls come from the whole dose curve; as a rule, active = well fitted curve in the direction sought with a large enough effect; inconclusive = small, poorly fitted or top-dose-only effect, or another doubt; inactive = no such curve, though single readings can be large; an effect the other way counts as inactive or inconclusive. Potency is the fitted concentration of half-maximal effect.

SMILES	HepG2 tox	DT40 TDP1 no CPT	TDP1 cell CPT	HT1080-NT tox	TGFb SMAD3 inh	HT1080 IDH1KD tx
N#CC(C#N)=C(C#N)c1ccc(Nc2ccccc2)cc1	-3.3%	u	10.3µM*	-2.0%	1.7%	2.2%
CCOC1=C(N2CC2)C(=O)C(OCC)=C(N2CC2)C1=O	-6.8%	-21.7%	-2.7%	2.8%	-1.6%	0.0%
CN1c2cc(O)c(N=NC(N)=O)cc2CC1S(=O)(=O)O (configuration not stated)	x	u	-0.4%	x	x	x
Cc1ccc(Cl)cc1N1CCN(c2ncnc3c2nc2n3CCCC2)CC1	1.4%	18.4µM*	u	x	-21.1%	x
COc1ccc(C(=O)C2CCCN(C3CSCCSC3)C2)c(C)c1 (configuration not stated)	-22.1%	u	u	2.9%	3.6%	-11.3%
Cc1ccc(-n2c(/C=C/c3ccccc3)nc3ccccc3c2=O)cc1C	-28.4%	23.1µM*	16.4µM*	x	-6.7%	x
CC(C)(O)[C@@H]1C2OC(=O)[C@@H]1[C@]1(O)C[C@H]3O[C@]34C(=O)O[C@H]2[C@]14C	x	-6.5%	u	x	x	x
Cc1ccc(-c2cc(C(F)F)n3ncc(C(=O)N4CCc5ccccc5C4)c3n2)cc1	-13.5%	25.9µM*	u	6.4%	11.2µM*	9.9%
COC(=O)C1(F)C(=O)NC(=O)NC1O (configuration not stated)	x	-20.5%	13.9%	-3.2%	x	-2.6%
CC(C)(C)c1ccc(C(=O)Nc2ccc(NC(=O)c3ccco3)cc2)cc1	-39.5%	u	u	10µM*	u	10µM*
CCCCn1nnnc1C(c1ccnc2ccccc12)N1CCC2(CC1)C(=O)NCN2c1ccccc1 (configuration not stated)	-8.7%	u	16.4µM*	10.2%	-25.7%	-1.4%
CC[n+]1c(SC)ccc2cc(OC)ccc21	0.9%	16.4µM*	u	-1.0%	-15.5%	-0.5%
O=C1NC(=O)C(=Cc2cn(CCOc3ccc4c(c3)OCO4)c3ccccc23)C(=O)N1	-16.2%	20.6µM*	u	-2.6%	u	-8.2%[9.24 µM]
Cc1ccc(NC(=O)c2snnc2C)cc1Cl	-23.5%	-2.4%	12.1%	23.6%	16.2%	6.6%
CCOC(=O)C1SC2(C(F)F)CC1(O)c1c(c(OC)c3occc3c1OC)O2 (configuration not stated)	-22.6%	u	u	-13.4%	-10.7%	23.4%
CC(C)(C)c1ccc(O)c(N=Cc2c(O)ccc3ccccc23)c1	-36.3%	16.4µM*	25.9µM*	-7.5%	u	-27.2%
N#Cc1ccc(C(=O)N2Cc3cnnn3-c3ccccc3C2C#N)cc1 (configuration not stated)	-1.8%	0.8%	7.8%	5.4%	7.6%	11.8%
CCN(C[C@H]1N[C@@](C)(C(=O)OC)[C@H]2C(=O)N(Cc3ccccc3)C(=O)[C@@H]12)S(=O)(=O)c1ccc(C(C)(C)C)cc1	-5.5%	23.1µM*	20.6µM*	-12.4%	u	-5.0%
Cc1cc(C)cc(NC(=O)Cn2c(=O)oc3cc(S(=O)(=O)N4CC(C)CC(C)C4)ccc32)c1 (configuration not stated)	-2.6%	u	u	u	u	u
COc1cccc(CNCCc2c[nH]c3ccccc23)c1OC	-0.7%	-15.0%	2.0%	-15.9%	-1.7%	0.4%
CCOc1cc2c(cc1OCC)-n1cccc1C(c1ccc(OC)cc1)NC2 (configuration not stated)	-13.8%	18.4µM*	u	-18.2%	0.0%	-5.9%
C[C@H](CO)N1C[C@H](C)[C@@H](CN(C)S(=O)(=O)c2cccs2)Oc2ccc(NC(=O)Nc3ccc(C(F)(F)F)cc3)cc2C1=O	-18.9%	18.4µM*	16.4µM*	u	u	-60.6%
Cc1c(CCN)ccc2c1[nH]c1ccccc12	-17.4%	29.1µM*	u	-1.2%	-12.3%	0.0%
COC(=O)[C@]1(C)CC[C@@]2(C)CC[C@@]3(C)C4=CC=C5C(=CC(=O)C(O)=C5C)[C@@]4(C)CC[C@@]3(C)C2C1 (some centres not stated)	x	0.731µM*	1.03µM*	x	x	x
C#CCOc1ccc(OC)cc1C(c1c(C)[nH][nH]c1=O)c1c(C)[nH][nH]c1=O	2.7%	u	14.9%	5.8%	-1.2%	-1.3%
SMILES	HepG2 tox	DT40 TDP1 no CPT	TDP1 cell CPT	HT1080-NT tox	TGFb SMAD3 inh	HT1080 IDH1KD tx
CCOP(=O)(OCC)C(NC(=O)Nc1ccc(Cl)c(Cl)c1)c1ccccc1 (configuration not stated)	0.9%	16.4µM*	u	u	-17.1%	u
CC(C)CNc1c2c(nc3ccccc13)CCC2	-12.6%	18.4µM*	u	-6.8%	-21.0%	-22.5%
CC(C)(CN)CC(=O)O	-51.4%	-4.7%	-13.4%	-1.4%	-1.0%	-1.3%
COc1cccc(-c2sc3ccccc3c2-c2ccc(OCCN3CCOCC3)cc2)c1	-21.4%	u	u	-18.8%	-14.0%	-8.8%
O=S(=O)(NC1CN2CCC1CC2)c1ccc(Cl)cc1 (configuration not stated)	2.7%	2.7%	7.3%	4.8%	-0.2%	3.4%
COc1ccc(-c2ccc3c(c2)CN(C(=O)C(C)(C)C)Cc2cnnn2-3)cc1	-31.5%	u	u	-9.1%	-15.1%	-21.1%
COC(=O)C1=C(c2ccc(OCc3ccccc3)cc2)C[C@@H]2CC[C@H]1N2C(=O)NCc1ccc2c(c1)OCO2	-34.4%	4.11µM*	5.8µM*	-13.2%	u	-14.6%
CC(C)c1ccc(NC(=O)Nc2nc(C(N)CCc3ccccc3)cs2)cc1 (configuration not stated)	7.94µM*	4.61µM*	5.8µM*	u	u	13µM*
COc1cc(OC)c2c(c1)O[C@@H](c1ccc(OC)c(OC)c1)[C@H](O)C2	2.9%	-9.7%	-12.7%	-5.9%	-11.2%	1.5%
COc1ccc(CCN(C)Cc2ccc(F)cc2F)cc1OC	2.3%	-19.2%	-0.4%	1.4%	-6.4%	-23.6%
Fc1ccc(C2=CCN(C(c3cccs3)c3nnnn3CCc3ccccc3)CC2)cc1 (configuration not stated)	-5.4%	u	u	1.0%	3.8%	-0.5%
COc1ccc(C(c2nnnn2C2CCCC2)N2CCC3(CC2)C(=O)NCN3c2ccccc2)cc1 (configuration not stated)	-10.6%	u	u	u	u	u
CCNC(=O)[C@H]1O[C@@H](n2cnc3c(N)ncnc32)[C@H](O)[C@@H]1O	13.6%	-0.7%	-6.6%	7.1%	-14.9%	5.8%
